Data as given in article PMC5540273 (PLoS ONE, 2017).

Key:
Conditions in all cases: concentration: 1 μM, replicates: in singlicate; n = 1
[1] = system: HIPK2
[2] = system: HIPK3
[3] = system: HIPK4
[4] = system: HPK1
[5] = system: HUNK
[6] = system: ICK
[7] = system: IGF1R
[8] = system: T1, IKK-alpha
T1 construct: gene CHUK

[9] = system: T2, IKK-beta
T2 construct: gene IKBKB

[10] = system: T3, IKK-epsilon
T3 construct: gene IKBKE
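Note: KINOMEscan kinase panel screen.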

Structure (SMILES) | %Inh [1] [%] | %Inh [2] [%] | %Inh [3] [%] | %Inh [4] [%] | %Inh [5] [%] | %Inh [6] [%] | %Inh [7] [%] | %Inh [8] [%] | %Inh [9] [%] | %Inh [10] [%]
O=C(Nc1ccccc1F)NC1CCN(c2ccnc(Nc3ccc(F)cc3)n2)C1 (stereo not shown) [GSK1379722] | 0 | 10 | 0 | 42 | 24 | 100 | 100 | 24 | 23 | 0
CCCc1ccc(S(=O)(=O)NC2CCN(c3ccnc(Nc4ccc(OC)cc4)n3)C2)cc1 (stereo not shown) [GSK1379737] | 0 | 8 | 0 | 31 | 10 | 0 | 8 | 36 | 0 | 0
COc1ccc(Nc2nccc(N3CCC(NC(=O)Nc4ccc5c(c4)OCO5)C3)n2)cc1 (stereo not shown) [GSK1379745] | 0 | 23 | 9 | 67 | 11 | 0 | 0 | 7 | 9 | 12
OCCOCCn1ccc2ncnc(Nc3ccc(Oc4cccc(Cl)c4)c(Cl)c3)c21 | 0 | 0 | 0 | 0 | 7 | 0 | 0 | 0 | 0 | 0
CSc1ccc(NC2=C(c3ccccc3Cl)C(=O)NC2=O)cc1 [SB-342411] | 0 | 31 | 0 | 0 | 0 | 40 | 6 | 0 | 0 | 44
O=C(Nc1ccccc1)Nc1ccc(Oc2ccc3nccn3n2)cc1 | 0 | 0 | 4 | 0 | 9 | 0 | 0 | 0 | 0 | 0
COc1ccc(NC(=O)c2ccc(-c3cc(-c4nnc(C)o4)ccc3C)cc2)cc1 [GW595885] | 0 | 10 | 0 | 24 | 3 | 4 | 0 | 25 | 24 | 0
Clc1ccc(-c2cc(-c3c[nH]nc3-c3ccccn3)ccn2)cc1 [GW681251] | 0 | 19 | 0 | 24 | 6 | 0 | 4 | 0 | 28 | 3
NC(=O)c1sc(-n2cnc3ccccc32)cc1OCc1ccccc1F [GSK1024306] | 44 | 0 | 24 | 51 | 0 | 0 | 0 | 0 | 2 | 0
Cl.c1ccc(Cn2ccc3cc(Nc4ncnc5ccccc45)ccc32)cc1 [GW275568] | 0 | 9 | 0 | 31 | 3 | 0 | 0 | 0 | 0 | 24
Cc1cccc(-c2nc(Nc3ccc4[nH]nnc4c3)c3ccccc3n2)n1 [GW867587] | 0 | 0 | 0 | 0 | 37 | 0 | 0 | 0 | 0 | 0
CC(C)N1CCC(n2cnc(-c3ccc(F)cc3)c2-c2ccnc(N)n2)CC1 [SB-223132] | 0 | 0 | 11 | 0 | 0 | 0 | 0 | 0 | 0 | 0
Nc1nc(-c2ccc3c(N)n[nH]c3c2)cc(N2CCCCC2)n1 [GSK2228768] | 0 | 0 | 0 | 32 | 0 | 0 | 0 | 0 | 0 | 29
Cn1ccc2ncnc(Nc3ccc(Oc4cccc(Cl)c4)c(Cl)c3)c21 | 37 | 22 | 3 | 2 | 0 | 12 | 0 | 3 | 7 | 11
Cc1cc(N2CCC(NS(=O)(=O)c3ccc(F)cc3)CC2)nc(Nc2cccc(C#N)c2)n1.O=C(O)C(F)(F)F [GSK1653537] | 47 | 0 | 0 | 43 | 25 | 0 | 0 | 12 | 2 | 7
Fc1cccc(COc2ccc(Nc3ncnc4cc[nH]c34)cc2Cl)c1 | 27 | 40 | 9 | 0 | 8 | 5 | 5 | 5 | 23 | 39
Cc1ccc(C)c(NC(=O)NCCNc2ccnc(Nc3ccc(F)cc3)n2)c1 [GSK1379878] | 0 | 0 | 0 | 28 | 0 | 0 | 0 | 0 | 0 | 9

Structure (SMILES) | %Inh [1] [%] | %Inh [2] [%] | %Inh [3] [%] | %Inh [4] [%] | %Inh [5] [%] | %Inh [6] [%] | %Inh [7] [%] | %Inh [8] [%] | %Inh [9] [%] | %Inh [10] [%]
COc1ccc(Nc2nccc(N3CCC(NC(=O)c4cccc(NC(C)=O)c4)C3)n2)cc1 (stereo not shown) [GSK1379732] | 13 | 0 | 0 | 43 | 28 | 0 | 0 | 0 | 0 | 19
Cl.O=S(=O)(c1cccc(F)c1)c1ccc(Nc2ncnc3cc(Br)sc23)cc1Cl [GSK306886] | 0 | 23 | 0 | 29 | 57 | 0 | 0 | 0 | 41 | 0
Clc1cccc(-c2nc(Nc3ccncc3)c3ccccc3n2)c1 [GW873004] | 25 | 2 | 22 | 0 | 53 | 0 | 0 | 0 | 0 | 0
Nc1n[nH]c2nnc(-c3ccccc3)cc12 [SB-517389] | 55 | 83 | 0 | 35 | 32 | 6 | 0 | 6 | 23 | 22
CC(C)(C)c1ccc(-n2cnc3c(N)ncnc32)cc1 [SKF-97263] | 0 | 6 | 0 | 60 | 14 | 17 | 11 | 0 | 7 | 19
COC(=O)c1c(-c2ccccc2)c2cc(Cl)ccc2c(=O)n1Cc1ccc(S(C)(=O)=O)cc1 | 24 | 0 | 0 | 0 | 0 | 32 | 0 | 0 | 0 | 0
Fc1cccc(COc2ccc(Nc3ncnc4sc(-c5ccc[nH]5)cc34)cc2Cl)c1 [GW707818] | 0 | 1 | 0 | 39 | 10 | 0 | 0 | 0 | 0 | 0
Fc1ccc(Nc2nccc(-c3c(-c4ccc(Cl)cc4)nn4ncccc34)n2)cc1F [GW829058] | 11 | 36 | 19 | 16 | 40 | 25 | 6 | 34 | 29 | 0
CC(=O)Nc1n[nH]c2ncc(-c3ccccc3)cc12 [SB-548492] | 48 | 34 | 7 | 23 | 24 | 28 | 10 | 0 | 22 | 0
CN1CCC(n2cnc(-c3ccc(F)cc3)c2-c2ccnc(NC3CCNCC3)n2)CC1 [SB-229482] | 45 | 0 | 0 | 27 | 0 | 45 | 0 | 0 | 0 | 0
Cl.Fc1ccccc1COc1ccc(Nc2ncnc3ccc(-c4nnc(C(F)(F)F)o4)cc23)cc1Cl [GW424170] | 0 | 0 | 0 | 20 | 3 | 0 | 11 | 0 | 0 | 0
COc1cc2c(Nc3cccc(NC(=O)c4ccccc4)c3)ncnc2cc1OCCCN1CCOCC1 [GSK223810] | 0 | 0 | 7 | 55 | 0 | 0 | 0 | 0 | 0 | 19
Nc1nccc2scc(-c3ccc4c(c3)CCN4C(=O)Cc3cc(F)ccc3F)c12 [GSK2587663] | 0 | 6 | 0 | 28 | 14 | 0 | 13 | 5 | 0 | 5
CS(=O)(=O)CCNCc1nc(-c2ccc3ncnc(Nc4ccc(OCc5cccc(F)c5)c(Cl)c4)c3c2)cs1.Cl [GW583340] | 0 | 0 | 0 | 33 | 0 | 0 | 0 | 3 | 6 | 7
CC(C)(C)OC(=O)NC1CCCN(c2cc(-c3ccc4c(N)n[nH]c4c3)nc(N)n2)C1 (stereo not shown) [GSK2286096] | 0 | 12 | 0 | 26 | 5 | 7 | 0 | 0 | 0 | 12
Cn1cc(-c2ccc3c(c2)CCN3C(=O)Cc2cccc(C(F)(F)F)c2)c2c(N)ncnc21 [GSK2606414] | 0 | 16 | 0 | 6 | 0 | 4 | 0 | 13 | 7 | 4
O=C(Nc1n[nH]c2nc(-c3ccco3)c(Br)cc12)c1ccc(CN2CCCC2)cc1.O=C(O)[C@H](O)[C@@H](O)C(=O)O [SB-742352] | 0 | 0 | 0 | 17 | 0 | 37 | 0 | 0 | 0 | 0
